From PubChem BioAssay AID1159580 (chemical genetic matrix, 2015)
Where “and” joins values, the source holds several entries; their conditions need not be identical. Equal entries are not always repeated. About 2,000 (36%) of roughly 5,500 compounds were called active. Inconclusive results (about 18%) are left out. No stated cut-off is given here; in the data, active means normalized growth mostly below about 0.91 (no sharp cut-off); inconclusive means no clear call, values can overlap the other calls; inactive means mostly above about 0.92. The list shows a part of the results.

Test: chemical genetic growth profiling, strain panel (AID 1159580);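 further: tested at 20 µM; growth read once vehicle control cultures reached saturation at 30 °C; 1 = growth at the plate median or of vehicle wells; lower values mean less growth of the strain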
Details: S. cerevisiae deletion strains, growth OD

Measured: normalized growth

O=C1C(O)=C(O)C(=O)C(O)=C1O
inactive: locus YAL013W, strain DEP1, hits give low values 0.983 | locus YAL021C, strain ccr4, hits give low values 1 | locus YAL026C, strain drs2, hits give low values 1.02 | locus YAL030W, strain snc1, hits give low values 1 | locus YBL061C, strain skt5, hits give low values 1.03 | locus YBR009C, strain hhf1, hits give low values 0.992 | locus YBR021W, strain FUR4, hits give low values 1.01 | locus YBR023C, strain chs3, hits give low values 1.02 | locus YBR171W, strain sec66, hits give low values 1.02 | locus YBR229C, strain ROT2, hits give low values 0.964 | locus YBR231C, strain swc5, hits give low values 1.02 | locus YBR279W, strain paf1, hits give low values 1.01 | locus YCL011C, strain gbp2, hits give low values 0.991 | locus YCL016C, strain dcc1, hits give low values 1.02 | locus YCL029C, strain bik1, hits give low values 0.991 | locus YCL061C, strain MRC1, hits give low values 1.01 | locus YCL069W, strain vba3, hits give low values 1.03 | locus YCR088W, strain abp1, hits give low values 1.01 | locus YDL005C, strain med2, hits give low values 1.01 | locus YDL035C, strain GPR1, hits give low values 1 | locus YDL040C, strain nat1, hits give low values 0.997 | locus YDL074C, strain BRE1, hits give low values 0.968 | locus YDL101C, strain DUN1, hits give low values 0.965 | locus YDL134C, strain PPH21, hits give low values 0.983 | locus YDL185W, strain tfp1, hits give low values 0.959 | locus YDL192W, strain arf1, hits give low values 0.99 | locus YDR001C, strain nth1, hits give low values 1 | locus YDR069C, strain doa4, hits give low values 1.01 | locus YDR101C, strain arx1, hits give low values 1.01 | locus YDR137W, strain rgp1, hits give low values 0.984 | locus YDR150W, strain NUM1, hits give low values 0.968 | locus YDR159W, strain sac3, hits give low values 0.977 | locus YDR162C, strain NBP2, hits give low values 0.939 | locus YDR195W, strain ref2 0.999 | locus YDR297W, strain sur2, hits give low values 1.02 | locus YDR318W, strain mcm21, hits give low values 1.03 | locus YDR334W, strain swr1, hits give low values 1.01 | locus YDR335W, strain msn5, hits give low values 1.01 | locus YDR388W, hits give low values 0.991 | locus YDR392W, strain spt3, hits give low values 1.04 | locus YDR502C, strain sam2, hits give low values 0.996 | locus YEL003W, strain gim4, hits give low values 1.02 | locus YEL037C, strain rad23, hits give low values 0.998 | locus YEL061C, strain CIN8 (second series), hits give low values 1.01 | locus YEL061C, strain CIN8, hits give low values 0.987 | locus YER015W, strain faa2, hits give low values 1.01 | locus YER016W, strain bim1, hits give low values 1.01 | locus YER110C, hits give low values 0.986 | locus YER111C, strain swi4, hits give low values 0.991 | locus YER155C, strain BEM2 (second series), hits give low values 1.01 | locus YER155C, strain BEM2, hits give low values 1 | locus YER167W, strain BCK2, hits give low values 1.01 | locus YFR010W, strain ubp6, hits give low values 1 | locus YGL078C, strain dbp3, hits give low values 0.977 | locus YGL086W, strain mad1, hits give low values 1.02 | locus YGL167C, strain pmr1, hits give low values 1 | locus YGL173C, strain kem1, hits give low values 1.01 | locus YGL227W, strain vid30, hits give low values 1.01 | locus YGL240W, strain doc1, hits give low values 1.02 | locus YGL248W, strain PDE1, hits give low values 0.974 | locus YGL253W, strain hxk2, hits give low values 1 | locus YGR078C, strain PAC10, hits give low values 0.971 | locus YGR135W, strain pre9, hits give low values 0.968 | locus YGR229C, strain SMI1, hits give low values 0.969 | locus YGR252W, strain gcn5, hits give low values 1.04 | locus YHR013C, strain ard1, hits give low values 1.03 | locus YHR027C, strain rpn1, hits give low values 1.02 | locus YHR030C, strain SLT2, hits give low values 1 and 0.988 | locus YHR079C, strain IRE1 (second series), hits give low values 1 | locus YHR079C, strain IRE1, hits give low values 0.973 | locus YHR094C, strain hxt1, hits give low values 0.984 | locus YHR129C, strain ARP1, hits give low values 0.994 | locus YHR142W, strain chs7, hits give low values 1.02 | locus YHR200W, strain rpn10, hits give low values 1 | locus YIL066C, strain RNR3, hits give low values 0.977 | locus YIL073C, strain SPO22, hits give low values 1.07 | locus YIL125W, strain kgd1, hits give low values 0.967 | locus YIR030C, strain dcg1, hits give low values 0.993 | locus YJL092W, strain hpr5, hits give low values 1.01 | locus YJL095W, strain BCK1 (second series), hits give low values 1.02 | locus YJL095W, strain BCK1, hits give low values 0.991 and 0.993 | locus YJL115W, strain asf1, hits give low values 1 | locus YJL129C, strain trk1, hits give low values 1.03 | locus YJL134W, strain LCB3, hits give low values 0.995 | locus YJL154C, strain vps35, hits give low values 1.02 | locus YJL164C, strain tpk1, hits give low values 1 | locus YJL166W, strain qcr8, hits give low values 1.01 | locus YJL168C, strain set2, hits give low values 0.996 | locus YJL187C, strain SWE1 (second series), hits give low values 0.961 | locus YJL187C, strain SWE1, hits give low values 1.01 | locus YJR043C, strain POL32, hits give low values 1.03 | locus YJR066W, strain TOR1, hits give low values 0.941
